Experiment [1] is described as follows: ATG_XTT_Cytotoxicity: Cytotoxicity Assessment in the Attagene TRANS-FACTORIAL HepG2 Assay (AID 2283584). The method in brief:
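24 h chemical exposure of reporter-transfected HepG2; XTT signal loss vs DMSO indicates cytotoxicity.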

The nature of experiment [2]: TOX21_p53_BLA_p2_viability: Viability Assessment in the Tox21 HCT-116 p53 Agonism Beta-lactamase Assay, Phase 2 (AID 2283591).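 Also: compound exposure lasted 16 h at 37 °C; actives lower the ATP signal meaning cytotoxicity.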 The method in brief: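 HCT116 p53-bla cells, 4000/well, dosed after 5 h plating (217-fold dilution of DMSO stocks) and incubated 16 h at 37C. Viability taken as cellular ATP by CellTiter-Glo luminescence after 30 min RT; signal loss marks cytotoxicity.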

For experiment [3], the target named is Cellular tumor antigen p53 (Homo sapiens) (UniProt P04637). Briefly: TOX21_p53_BLA_p2_ratio: Tox21 HCT-116 p53 Agonism Beta-lactamase Assay, Ratio, Phase 2 (AID 2283592). In a few lines: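 Human colon HCT116 cells with an inducible p53 beta-lactamase reporter are exposed to test chemicals for 16 h at 37C. Reporter induction is read as the 460/530 nm emission ratio after CCF4-AM loading, normalized to DMSO.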
Sequence of Cellular tumor antigen p53 (Homo sapiens) (P04637 whole entry, looked up): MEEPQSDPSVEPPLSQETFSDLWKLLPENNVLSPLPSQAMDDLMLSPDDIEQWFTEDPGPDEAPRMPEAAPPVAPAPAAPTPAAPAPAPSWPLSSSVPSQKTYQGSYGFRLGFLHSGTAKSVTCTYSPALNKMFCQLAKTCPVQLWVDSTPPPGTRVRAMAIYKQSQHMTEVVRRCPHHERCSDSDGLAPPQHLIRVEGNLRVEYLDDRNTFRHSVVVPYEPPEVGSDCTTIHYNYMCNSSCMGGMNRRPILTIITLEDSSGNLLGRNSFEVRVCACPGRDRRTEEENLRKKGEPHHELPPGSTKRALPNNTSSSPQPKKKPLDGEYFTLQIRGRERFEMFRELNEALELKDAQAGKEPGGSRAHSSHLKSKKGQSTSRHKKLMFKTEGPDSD

Experiment [4] is described as follows: TOX21_p53_BLA_p3_viability: Viability Assessment in the Tox21 HCT-116 p53 Agonism Beta-lactamase Assay, Phase 3 (AID 2283593).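 Also: cells exposed to compound for 16 h before reading.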 The method in brief:
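HCT116 cells, 4000/well, dosed 5 h after plating by pin transfer (217-fold dilution from DMSO stock) and incubated 16 h at 37C, 5% CO2. Viability read as ATP luminescence with CellTiter-Glo after 30 min at room temperature.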

SMILES strings stand for the structures. Inconclusive results are not listed. Activity calls are given as the source filed them. The calls were made as follows: active = hit-call score of the fitted dose curve at least 0.9, where 1 is the maximum; inconclusive = response in the unintended direction; inactive = score below 0.9.

One may read the AC50 as the concentration giving half of the maximal activity seen.

With `C=C1C[C@H]2[C@@H]3C=C(C)C4=CC(=O)CC[C@]4(C)[C@H]3CC[C@]2(C)[C@@]1(OC(C)=O)C(C)=O`, the compound was classed as inactive in experiment [1], in experiment [2], in experiment [3] and in experiment [4].
Regarding `O=C(O)/C=C/c1ccccc1`, the compound was called inactive in experiment [1], in experiment [2] and in experiment [3].
`CC1OC(=O)C(C)OC1=O` (stereo not drawn): the result in experiment [1], in experiment [2], in experiment [3] and in experiment [4] was inactive.
Regarding `CCCCOCC(C)O` (stereo not drawn), the outcome in experiment [1], in experiment [2] and in experiment [3] was inactive.
Consider `CC1=C(O)C(=O)C(C)O1` (stereo not drawn), for which the result in experiment [1], in experiment [2] and in experiment [3] was inactive.
With `CCCCCCC=O`, the call in experiment [1], in experiment [2], in experiment [3] and in experiment [4] was inactive.
In the case of `c1ccc2cnccc2c1`, the compound was classed as inactive in experiment [1], in experiment [2] and in experiment [4].
For the compound `CC1(C)[C@@H]2CC[C@@]1(C)C(=O)C2`, the compound was classed as inactive in experiment [1], in experiment [2], in experiment [3] and in experiment [4].
Turning to `C=C(C)[C@@H]1CC=C(C)CC1`, the compound was classed as inactive in experiment [1], in experiment [2] and in experiment [4].
With `CC(C)(C)NC(=O)[C@H]1CC[C@H]2[C@@H]3CC[C@H]4NC(=O)C=C[C@]4(C)[C@H]3CC[C@]12C`, the result in experiment [1], in experiment [2], in experiment [3] and in experiment [4] was inactive.
Take `CC/C=C\CCOC(=O)c1ccccc1O`: the result in experiment [1], in experiment [2], in experiment [3] and in experiment [4] was inactive.
Turning to `CCN1CCCC1=O`, the compound was classed as inactive in experiment [1], in experiment [2], in experiment [3] and in experiment [4].
On to `Cc1ccc(S(=O)(=O)N=C=O)cc1`, for which the result in experiment [1], in experiment [2] and in experiment [4] was inactive.
Turning to `CCOC(=O)/C=C\C(=O)OCC`, the result in experiment [1], in experiment [2], in experiment [3] and in experiment [4] was inactive.
With `CCOC(=O)c1ccc(C)cc1`, the result in experiment [1], in experiment [2] and in experiment [4] was inactive.
Regarding `Fc1ccc(Br)cc1`, the compound was called inactive in experiment [1], in experiment [2], in experiment [3] and in experiment [4].
Regarding `c1ccc2c(c1)[nH]c1ccccc12`, the outcome in experiment [1], in experiment [2], in experiment [3] and in experiment [4] was inactive.
As to `CC(=O)CCC=C(C)C`, the compound was classed as inactive in experiment [1], in experiment [2], in experiment [3] and in experiment [4].
For `O=C(Oc1ccccc1)c1ccccc1C(=O)Oc1ccccc1`, the result in experiment [1], in experiment [2], in experiment [3] and in experiment [4] was inactive.
For `CC(=O)OCCc1ccccc1`, the compound was classed as inactive in experiment [1], in experiment [2] and in experiment [4].
As for `CC(C)c1cccc(C(C)C)c1N`, the compound was called inactive in experiment [1], in experiment [2], in experiment [3] and in experiment [4].
Take `C=CC(C)(CCC=C(C)C)OC(=O)C=Cc1ccccc1` (stereo not drawn): the result in experiment [1], in experiment [2] and in experiment [4] was inactive.
Regarding `COCC(=O)O`, the call in experiment [1], in experiment [2], in experiment [3] and in experiment [4] was inactive.
Turning to `CCCCCCCCCCCCCCCCCCOS(=O)(=O)O`, the outcome in experiment [1] and in experiment [2] was inactive. In experiment [4], the half-maximal activity concentration (AC50) is 66.9 µM (active).
For `Cc1noc(NS(=O)(=O)c2ccc(N)cc2)c1C`, the compound was classed as inactive in experiment [1], in experiment [2], in experiment [3] and in experiment [4].
On to `O=C(Cl)c1ccc(C(=O)Cl)cc1`, for which the compound was classed as inactive in experiment [1], in experiment [2], in experiment [3] and in experiment [4].
For the compound `CCCCC(CC)COC(=O)/C=C/c1ccc(OC)cc1` (stereo not drawn), the result in experiment [1], in experiment [2] and in experiment [4] was inactive.
Turning to `CCCCCCOc1ccc(N)cc1`, the outcome in experiment [1], in experiment [2], in experiment [3] and in experiment [4] was inactive.
On to `CC1(C)CCC[C@]2(C)[C@H]3CC(=O)O[C@]3(C)CC[C@@H]12`, for which the result in experiment [1], in experiment [2], in experiment [3] and in experiment [4] was inactive.
Turning to `O=C1CCCCCCCCCCCN1`, the outcome in experiment [1], in experiment [2], in experiment [3] and in experiment [4] was inactive.
`C=C(C)C1CC=C(C)CC1` (stereo not drawn): the outcome in experiment [1], in experiment [2] and in experiment [4] was inactive.
Take `CC(C)CC(=O)OCc1ccccc1`: the outcome in experiment [1], in experiment [2], in experiment [3] and in experiment [4] was inactive.
With `N=C1C=CC(=C(c2ccc(N)cc2)c2ccc(N)cc2)C=C1`, the compound was classed as inactive in experiment [1], in experiment [2] and in experiment [4]. The AC50 in experiment [3] is 54.2 µM (active).
Regarding `CC(=O)OC1CCCCC1C(C)(C)C` (stereo not drawn), the result in experiment [1], in experiment [2], in experiment [3] and in experiment [4] was inactive.
For the compound `O=C(O)c1ccc2c(c1)C(=O)OC2=O`, the compound was classed as inactive in experiment [1], in experiment [2], in experiment [3] and in experiment [4].
For `CC(C)c1ccc(O)c(C(C)C)c1`, the compound was classed as inactive in experiment [1], in experiment [2], in experiment [3] and in experiment [4].
For `CC(C)(C)C1CCC(=O)CC1`, the result in experiment [1], in experiment [2], in experiment [3] and in experiment [4] was inactive.
In the case of `O=C(O)c1cc(O)c2ccccc2c1O`, the outcome in experiment [1], in experiment [2], in experiment [3] and in experiment [4] was inactive.
For the compound `CCCCNS(=O)(=O)c1ccccc1`, the result in experiment [1], in experiment [2], in experiment [3] and in experiment [4] was inactive.
As to `CC(=O)CC(=O)Nc1ccccc1C`, the compound was called inactive in experiment [1], in experiment [2], in experiment [3] and in experiment [4].
Consider `CC(C)CCCCCOC(=O)CS`, for which the compound was called inactive in experiment [1], in experiment [2] and in experiment [4].
With `CO[Si](C)(C)OC`, the compound was called inactive in experiment [1] and in experiment [3].
As to `CC(=O)OC/C=C(/C)CCC=C(C)C`, the outcome in experiment [1] and in experiment [3] was inactive.
On to `CC(CCC(=O)O)(c1ccc(O)cc1)c1ccc(O)cc1`, for which the call in experiment [1] and in experiment [3] was inactive.
On to `C=Cc1ccc(OC(C)=O)cc1`, for which the call in experiment [1], in experiment [3] and in experiment [4] was inactive.
Take `C=CC(=O)OCC(C)OCC(C)OCC(C)OC(=O)C=C` (stereo not drawn): the compound was called inactive in experiment [1], in experiment [3] and in experiment [4].

For the origin of these results see PubChem BioAssay (EPA / NIEHS).
